SK-BR-3 tox 24h: SK-BR-3 proliferation inhibitors; SK-BR-3 viability, CellTiter-Glo ATP luminescence, 24 h; active compounds read low; viability, % at 10 µM; hit rate 0.47% among 41,000;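 active = viability at or below the median of all test compounds minus 3 SD, in both replicates if run twice, cut at about 45% in these data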;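 note: 100% = median untreated cell wells and 0% = median positive control drug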
JNK3 blocker: blocks human JNK3 kinase activity. P53779. purified JNK3 kinase activity, HTS. inhibition, % at 8 µM. hit rate 0.61% among 60,000. AID 746; in the data active = inhibition above about 17%;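 note: 0% = DMSO and 100% = reference inhibitor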
Target sequence (P53779 whole entry, looked up): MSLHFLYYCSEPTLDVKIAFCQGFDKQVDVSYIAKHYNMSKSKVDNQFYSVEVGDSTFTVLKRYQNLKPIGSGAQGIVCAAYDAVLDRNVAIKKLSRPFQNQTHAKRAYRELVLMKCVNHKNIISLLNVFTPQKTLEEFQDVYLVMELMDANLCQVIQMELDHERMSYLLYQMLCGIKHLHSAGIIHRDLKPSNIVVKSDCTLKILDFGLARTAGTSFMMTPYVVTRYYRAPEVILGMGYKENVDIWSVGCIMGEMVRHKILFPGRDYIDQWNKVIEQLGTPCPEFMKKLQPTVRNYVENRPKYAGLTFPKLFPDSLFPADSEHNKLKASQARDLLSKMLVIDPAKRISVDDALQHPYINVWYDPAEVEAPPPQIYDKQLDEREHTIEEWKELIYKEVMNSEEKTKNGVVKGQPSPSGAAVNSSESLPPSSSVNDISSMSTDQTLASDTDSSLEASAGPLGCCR
PKA inh: PKA (human) kinase inhibition. P17612. PKA Kemptide phosphorylation, Kinase-Glo ATP luminescence. inhibition, % at 6 µM. hit rate 0.1% among 65,000;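 active = inhibition above the screen-wide mean inhibition plus 3 SD, cut at about 21% in these data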
ROCK2 inh: ROCK2 (human) kinase inhibition | purified ROCK2, Kinase-Glo ATP depletion luminescence | hit rate 0.35% among 60,000 | inhibition, % at 6 µM | O75116;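 active = inhibition above the screen-wide mean inhibition plus 3 SD, cut at about 18% in these data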;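 note: plate controls were DMSO wells for no effect and Y-27632 control wells after no-enzyme background subtraction for full effect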
Her2 expr inh: Her2 kinase expression inhibition; P04626; SKBR-3 HER2 protein level, AlphaScreen, 18-24 h; active compounds read low; HER2 level % of control, % at 10 µM; hit rate 0.69% among 65,000;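 active = HER2 level under 5% of the carrier-only control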;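 note: 100% = DMSO carrier and 0% = 500 nM PU-H71 HSP90 inhibitor; lower value means stronger loss of Her2 protein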
* hit, by the source's call; ? = inconclusive; · = no result shown. Rows were chosen to be rich in hits. Some 1.5% of all compounds tested hit in one or more screens of this group.

SMILES | SK-BR-3 tox 24h | JNK3 blocker | PKA inh | ROCK2 inh | Her2 expr inh
O=C1CC(Cc2ccc(Cl)cc2)C(=O)N1c1ccccn1 (stereo unspecified) | 100 | -5 | -2 | 0 | 69
O=C(CCCn1c(=O)[nH]c2cc(Cl)ccc2c1=O)NCC1CCCO1 (stereo unspecified) | 94 | 23* | 3 | 4 | 106
CCOC(=O)N1CCN(CCC(=O)c2ccc(Cl)cc2)CC1 | · | -4 | -3 | 2 | -6.8*
O=C(C1CCCN(c2ncccn2)C1)N1CCc2ccccc21 (stereo unspecified) | 96 | -2 | -1 | 0 | 81
CCc1cc2c(=O)[nH]cnc2s1 | 91 | 3 | 23* | 51* | 99
c1ccc(CNc2ncnc3c2cnn3-c2ccccc2)cc1 | 115 | 21* | 13 | 8 | 81
Fc1ccc(-c2nnc3ccc(N4CCc5ccccc5C4)nn23)cc1 | · | 2 | -7 | 0 | 78
c1ccc2c(c1)[nH]c1nc(SCCN3CCOCC3)nnc12 | 87 | 4 | 8 | 8 | 86
Cc1ccc(SCCNC(=O)CN2C(=O)c3ccccc3S2(=O)=O)cc1 | 89 | · | -4 | · | 189
[N-]=[N+]=CC(=O)CCCN1C(=O)c2ccccc2C1=O | 87 | -2 | 6 | 4 | 101
CCNc1nc(C)cc(COC)c1C#N | 92 | -3 | -4 | -2 | 91
Cc1cc(C)nc(N2CCCC(C(=O)NCCC3=CCCCC3)C2)n1 (stereo unspecified) | 94 | -2 | 9 | 3 | 100
Cc1cc(NC(=O)CSc2nc(-c3ccccc3)cs2)no1 | 83 | 2 | 12 | 18* | 105
O=S(=O)(c1ccc2c(c1)OCCO2)N1CCC(n2cnc3cc(F)ccc32)CC1 | 78 | 25* | 11 | 6 | 60
COc1cccc(N2CCN(c3ncnc4c3[nH]c3ccc(F)cc34)CC2C)c1 (stereo unspecified) | 5.7* | 6 | 6 | 7 | -26*
Cc1cc(-c2nnc3n2N=C(c2ccc(-c4ccccc4)cc2)CS3)n[nH]1 | 57 | 5 | 4 | 1 | -21*
CCOc1cc(C2c3c(n[nH]c3C)C(=O)N2c2ccc(Br)cc2)ccc1O (stereo unspecified) | 37* | 2 | 11 | 1 | 91
Cc1nc2sccn2c1-c1nc(-c2cc3ccccc3o2)cs1 | · | 6 | 6 | 3 | 94
CCOC(=O)Cc1csc2nc3sc(C)c(C)c3c(=O)n12 | 118 | 3 | -1 | 2 | 110
CCN(CC)C(=O)CSc1ncnc2c1nnn2-c1ccc(OC)cc1 | · | 4 | -3 | -4 | 81
CC(Sc1ccc2ccccc2n1)C(=O)O (stereo unspecified) | 83 | 39* | 7 | 9 | 110
O=C(CCn1[nH]c(=O)c2ccccc2c1=O)OC1CCCCC1 | 82 | 1 | -1 | 2 | -24*
Cc1cc(NC(=O)CS(=O)(=O)c2cn(Cc3ccccc3Cl)c3ccccc23)no1 | 34* | · | 4 | · | 94
CCOC(=O)c1sc2nc(SCC#N)n(CCCN3CCCC3=O)c(=O)c2c1C | · | · | 5 | · | 71
Cc1cccc(Nc2nc(-c3ccccn3)cs2)n1 | 112 | 7 | 5 | 6 | -21*
SMILES | SK-BR-3 tox 24h | JNK3 blocker | PKA inh | ROCK2 inh | Her2 expr inh
O=C1NCC(O)=C1C=NC12CC3CC(CC(C3)C1)C2 | 139 | 1 | 9 | 6 | 111
CC1CCCCN1CC(=O)Nc1sc2c(c1C#N)CCC2 (stereo unspecified) | · | -1 | -1 | 2 | 68
CCOC(=O)c1ccc(Cn2cnc3ccccc3c2=O)cc1 | 82 | 39* | 7 | 2 | 94
CCCN1C=CC(=C2C(=O)c3ccccc3C2=O)C=C1 | · | 56* | -20 | -40 | 128
Cc1cc(N2CCC3(CC2)OCCO3)n2nc(C)c(-c3ccc(Cl)cc3)c2n1 | · | · | 0 | · | -19*
CC(=O)c1cccc(NC(=O)Nc2ccc3c(c2)N(C)C(=O)CS3)c1 | · | · | 8 | · | 58
O=c1[nH]c(C2CCCN(S(=O)(=O)c3ccccc3)C2)nc2c1nnn2Cc1ccccc1F (stereo unspecified) | 31* | 6 | 12 | 6 | 53
CCN(CC)c1ccc(-c2nn3c(-c4n[nH]c5c4CCC5)nnc3s2)cc1 | ? | 0 | 2 | 0 | -29*
CCCNc1ncnc2nc[nH]c12 | · | 4 | 17 | 16 | 76
CCOc1ccc(S(=O)(=O)N2CCN(c3ccc(OC)cc3)CC2)c2cccnc12 | 77 | -1 | 5 | 3 | 140
CC(=NCc1ccco1)c1c(C)[nH]n(-c2nc3ccccc3s2)c1=O | 95 | 20* | 0 | -20 | 95
Clc1ccc(-n2ncc3c(NCc4cccs4)ncnc32)cc1 | 84 | 1 | -4 | -19 | 62
C=CCSc1nc(N)c(C(=O)Nc2ccccc2C)cc1C(N)=O | 91 | 6 | 9 | 4 | 95
Nc1ccc(Sc2nnnn2-c2ccccc2)c(Cl)c1 | 98 | 2 | -2 | 0 | 105
Cc1c(C(=O)N2CCCCC2)sc(N)c1C#N | 104 | -1 | -2 | 26* | 89
COc1ccc(-n2nnnc2S(=O)(=O)CC(=O)N2CCCCC2)cc1 | · | -2 | 8 | 0 | -29*
Fc1ccc(CNc2ncnc3c2cnn3-c2ccccc2)cc1 | 86 | 6 | 2 | 0 | 58
CCOC(=O)c1sc2nc(N3CCOCC3)c3c(c2c1N)CCCC3 | 57 | -5 | 5 | 4 | 88
C1CCC(c2nn3c(-c4n[nH]c5c4CCC5)nnc3s2)CC1 | 84 | 5 | 9 | 5 | 91
N#Cc1ccc(-c2ccco2)nc1SCc1ccccc1 | 117 | -1 | -4 | 0 | -0.7*
CCOc1ccc(C(C)(C)C)cc1S(=O)(=O)N1CC(C)OC(C)C1 (stereo unspecified) | 74 | 2 | 11 | 4 | 104
O=C1OCc2cc(NS(=O)(=O)c3cccs3)ccc21 | 84 | 8 | 1 | -5 | 111
CS(=O)(=O)N1CCN(c2ccccc2NC(=O)Cc2ccccc2)CC1 | 93 | 17* | 11 | 6 | 82
O=C(COC(=O)C1CCCCC1C(=O)N1CCc2ccccc21)NCc1ccco1 (stereo unspecified) | · | -6 | 2 | 2 | 86

Source: PubChem BioAssay (several laboratories)
